# Bioassay records as filed in PubChem BioAssay.
# Shown are actives, neighbours in structure and some others; about 17% of the full set was active somewhere.
# ClpP mod – qHTS Assay for Activators of ClpP; ATP-dependent Clp protease proteolytic subunit (Bacillus subtilis (strain 168)), P80244; 1.9% of 340,000 active; purified B. subtilis ClpP, FRET peptide cleavage, 20 min; Potency, µM (top dose mostly 57.5 µM); active = well fitted falling curve with a large enough effect; inconclusive = small, poorly fitted or top-dose-only effect; inactive = no such curve, though single readings can be large or run the other way; note: the source files actives as falling curves though it sought activators and does not explain the sign; nearly all actives have a fitted effect of over 65% in size
#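 ClpP 10 microg/mL final, pH 8 Tris/KCl buffer with BSA, glycerol, Tween-20; compound pinned in; FRET-FV substrate; RT 20 min; Ex320/Em430; ΔFRET vs ADEP 5.8 microM, DMSO, no enzyme.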
# DT40 TDP1 CPT – growth inhibition of DT40 Tdp1-/-;hTDP1 cells with camptothecin (screen for TDP1 inhibitors); chicken DT40 Tdp1-/-;hTDP1 cells + 20 nM CPT, ATP luminescence, 48 h; AID 686979; 12% of 420,000 active; Potency, µM (titrated, usually from 46.2 µM), usual class: inhibitors; note: nearly all actives have a fitted effect of over 55% in size
#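 Cell growth measured by CellTiter-Glo luminescence after a minimum 48 h, 37 C compound exposure with 20 nM CPT in Tdp1-knockout DT40 cells stably expressing hTDP1, seeded 400/well; qHTS titration format.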
# TDP1 block – TDP1 (human) enzyme inhibition | recombinant TDP1, AlphaScreen DNA substrate cleavage | Potency, µM (titrated, usually from 130 µM), usual class: inhibitors | 0.28% of 350,000 active | AID 485290; note: nearly all actives have a fitted effect of over 40% in size
#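 Enzyme-compound mixtures sat 15 min at room temperature, followed by a 5 min reaction with 15 nM final substrate and 10 min with AlphaScreen beads. Recombinant human Tdp1 was used at 1 nM final.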
# DT40 TDP1 no CPT – qHTS for Inhibitors of human tyrosyl-DNA phosphodiesterase 1 (TDP1): qHTS in cells in absence of CPT | DT40 Tdp1-/- hTDP1 cells, no CPT, ATP luminescence, 48 h | Potency, µM (highest dose often 46.2 µM), usual class: inhibitors | 15% of 420,000 active; note: nearly all actives have a fitted effect of over 55% in size
#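 Chicken DT40 Tdp1-/- cells complemented with human TDP1, screened without camptothecin (DMSO vehicle only), 400 cells/well. Compounds pin-transferred, cells incubated at 37 °C for at least 48 hr. Growth read as ATP-dependent luminescence (CellTiter-Glo, 30 min at RT).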
# Hits are given with their value; 0 = inactive; ? = inconclusive; - = no result shown; [ ] = remark or other dose. Unless noted, calls come from the whole dose curve; as a rule, active = well fitted curve in the direction sought with a large enough effect; inconclusive = small, poorly fitted or top-dose-only effect, or another doubt; inactive = no such curve, though single readings can be large; an effect the other way counts as inactive or inconclusive.
SMILES,ClpP mod,DT40 TDP1 CPT,TDP1 block,DT40 TDP1 no CPT
Cc1cc([N+](=O)[O-])nn1CC(=O)N/N=C/c1ccccc1O,0,8.2µM,0,18µM
Cc1cccc(NC(=O)COC(=O)c2c(-c3ccccc3)noc2C)c1,0,?,-,?
Cc1cccn2c(=O)c(C=Nc3ccccc3)c(NCCO)nc12,0,0,0,0
CN(c1ccccc1)S(=O)(=O)c1ccc(NC(=O)c2ccc(-c3ccccc3)cc2)cc1,25.1µM,20.6µM,0,?
CC(C)CN(C(=O)CN(C)C(=O)c1ccco1)c1c(N)n(CC(C)C)c(=O)[nH]c1=O,0,0,0,0
O=C(NCc1ccco1)c1cc(-c2ccncc2)nc2ccccc12,0,0,0,0
Cn1cnc(S(=O)(=O)N2CCC(C(=O)NCc3ccccc3)CC2)c1,0,0,0,0
Cn1c(CSCc2ccc(Cl)c(Cl)c2)n[nH]c1=S,0,?,0,23.1µM
CC(=O)N1CCc2c(sc3c2c(=O)n(Cc2ccccc2)c(=O)n3Cc2ccc(C)cc2)C1,0,0,0,0
CCOC(=O)Cn1nc(NC(=O)COc2ccc(F)cc2)cc1C,0,0,0,0
CCOc1ccc(/C=C/c2nc(C#N)c(Nc3ccc(OC)cc3)o2)cc1,0,21µM,0,16µM
Cc1nc(C(F)(F)F)c(C(=O)N/N=C(\N)c2ccccn2)s1,-,13µM,0,4.1µM
C(=C\c1nc2ccccc2o1)/c1ccc2c(c1)OCO2,0,?,-,?
Cc1nc2sccn2c(=O)c1CCN1CCC(=C(c2ccccc2)c2ccc(F)cc2)CC1,-,13µM,0,12µM
COc1ccc(CCNC(=O)COc2coc(CN3c4ccccc4CC3C)cc2=O)cc1OC (stereo not drawn),0,?,0,16.4µM
COC(=O)c1ccccc1N(C)S(=O)(=O)c1cc2c3c(c1)CC(=O)N3CCC2,0,?,0,?
CCOc1ccc2c(c1)ncn2Cc1ccccc1,-,0,0,0
Cc1ccc(Cn2c(=N)c(C(=O)NC3CCCCC3)cc3c(=O)n4ccccc4nc32)cc1,0,5.8µM,0,6.5µM
COc1ccc(Nc2c3c(nc4c(-c5ccccc5)c(C)nn24)CCC3)cc1,0,0,0,0
CC(=O)NCCn1ccc2ccccc21,28.2µM,0,0,0
CCn1cc([N+](=O)[O-])c(C(=O)N2N=C(c3ccc4ccccc4c3)CC2c2cc(Br)ccc2O)n1 (stereo not drawn),0,?,0,6.51µM
CCOc1ccc(OCC)c(NC(=O)Cn2ncc3c4ccccc4n(Cc4ccccc4)c3c2=O)c1,0,0,0,0
CN1CCN(c2oc(-c3ccc(OCc4ccc(Cl)cc4)cc3)nc2C#N)CC1,0,?,0,?
O=C(NCCN1CCN(Cc2ccc([N+](=O)[O-])cc2)CC1)C(=O)Nc1ccccc1,0,0,0,0
Cc1ccc(NC(=O)C2CCN(C(=O)N3CCOc4ccccc43)CC2)cc1,0,?,-,?
SMILES,ClpP mod,DT40 TDP1 CPT,TDP1 block,DT40 TDP1 no CPT
CC(C)CCNC(=O)CCc1nnc2ccc(N3CCC(C)CC3)nn12,0,0,-,0
COc1ccc(C)cc1NS(=O)(=O)c1ccc(-c2cnc(C3CC3)o2)cc1,0,0.065µM,0,0.065µM
COc1ccc(C(=O)Nc2cccc(C(C)=O)c2)c(OC)c1OC,0,0,0,?
CCCCNC(=O)CSc1nc2cc3c(cc2c(=O)n1Cc1ccco1)OCO3,?,18µM,0,16µM
CCOC(=O)N1CCN(C(=O)c2ccc(SC)cc2OC)CC1,0,0,0,?
CC(C)c1ccc(OCc2cc(=O)n3c(-c4ccccc4)csc3n2)cc1,0,?,0,26µM
CCOc1ccccc1NC(=O)Nc1cccc(C(C)=O)c1,0,29.1µM,0,0
O=C1[C@H]2[C@@H](c3ccccc3)N[C@]3(CCCN(Cc4ccc(Cl)cc4)C3=O)[C@H]2C(=O)N1Cc1ccccc1,0,23µM,-,8.2µM
CCOc1ccccc1NC(=O)Nc1cccc(NC(C)=O)c1,0,0,0,0
CCCCC(=NCCc1c(C)[nH]c2ccc(OC)cc12)C1=C(O)CC(c2ccccc2)CC1=O (stereo not drawn),0,4.1µM,0,4.1µM
O=C(O)c1ccccc1CC(CCc1ccccc1)C(=O)O (stereo not drawn),-,0,-,0
Cc1onc(-c2ccccc2)c1C(=O)Nc1ccc(Br)cc1Cl,0,0,0,0
O=C(Nc1cccc(-c2nnc(-c3ccccc3)o2)c1)C1CCCCC1,0,?,0,18µM
